Laboratory results taken from PubChem BioAssay (Tox21).
A number with no mark means an inactive call. Results filed as inconclusive are left out. Entries that show only a call come without a potency. Calls of active or inactive are those of the source. Unless noted, the call rests on the fitted dose curve.

Columns and labels:
[1] = Nuclear factor erythroid 2-related factor 2/antioxidant responsive element (Nrf2/ARE) small molecule agonists: luciferase reporter gene qHTS assay in human keratinocytes (AID 1919969); further: nearly all actives have a fitted effect of over 35% in size; further: potency means the concentration at half of the fitted maximal effect
[2] = biological target: KiSS-1 receptor (Homo sapiens) (UniProt Q969F8); experiment: Human kisspeptin (KISS1R) small molecule agonists, calcium flux assay in KISS1R-HEK293 cells (AID 1920064; active means well fitted activation curve with a large enough effect in the repeat runs; further: potency means the concentration at half of the fitted maximal effect)
Sequence of KiSS-1 receptor (Homo sapiens) (Q969F8 whole entry, looked up): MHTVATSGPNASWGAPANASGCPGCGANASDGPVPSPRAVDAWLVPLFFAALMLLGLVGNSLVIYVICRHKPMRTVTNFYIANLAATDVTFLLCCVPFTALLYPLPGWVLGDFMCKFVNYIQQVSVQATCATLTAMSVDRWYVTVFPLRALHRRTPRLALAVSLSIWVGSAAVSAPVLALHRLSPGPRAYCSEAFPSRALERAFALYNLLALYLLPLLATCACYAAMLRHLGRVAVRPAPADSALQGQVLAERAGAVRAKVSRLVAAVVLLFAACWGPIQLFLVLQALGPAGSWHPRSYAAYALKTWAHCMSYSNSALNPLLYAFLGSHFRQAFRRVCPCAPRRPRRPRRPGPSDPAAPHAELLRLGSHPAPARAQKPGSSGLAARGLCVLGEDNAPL
Procedure, shortened: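 Cells plated and incubated 18 h; dye added, 1 h at 37 C; compounds in DMSO pinned in; signal read at 480/540 nm every second for 3 min. Each compound tested at 15 concentrations in triplicate.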

[3] = G protein-coupled receptor (GPCR) small molecule agonists, calcium flux assay: HEK293 wild type cell line counter screen (AID 1920065); further: potency means the concentration at half of the fitted maximal effect
Procedure, shortened: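 Counter-screen of the Tox21 10K library for non-specific calcium release: dye-loaded cells received compounds in DMSO and were monitored by kinetic fluorescence (480/540 nm, 3 min). Fifteen concentrations, run in triplicate.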

[4] = p53 small molecule agonists, cell-based qHTS assay with human liver microsomes (AID 1963577)
Procedure, shortened: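 Cells carrying a p53-responsive bla reporter were rested 5 h (37 C, 5% CO2) before compound transfer. Human liver microsomes plus NADPH, 0.5 mg/mL final apiece, supplied metabolism during the 16 h 37 C exposure.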

[5] = p53 small molecule agonists, cell-based qHTS assay with human liver microsomes: qHTS cell viability counter screen (AID 1963579); further: nearly all actives have a fitted effect of over 45% in size
Procedure, shortened: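 Seed p53RE-bla cells at 4,000 per well; incubate 5 h at 37 C; add compound, human liver microsomes and NADPH; incubate 16 h at 37 C; add CellTiter-Glo; after 30 min at room temperature, read luminescence.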

[6] = p53 small molecule agonists, cell-based qHTS assay with rat liver microsomes: qHTS cell viability counter screen (AID 1963580); further: nearly all actives have a fitted effect of over 45% in size
Procedure, shortened: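 In HCT-116 cells carrying a p53 response element-bla reporter, compounds were metabolically activated in situ by rat liver microsomes with NADPH over 16 h. Cell ATP content then served as the cytotoxicity measure.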

[7] = p53 small molecule agonists, cell-based qHTS assay: qHTS cell viability counter screen (AID 1963581); further: nearly all actives have a fitted effect of over 45% in size
Procedure, shortened: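 Cells: HCT-116 with p53 response element-driven beta-lactamase. Treatment: 16 h, 37 C, compounds in DMSO. Read: CellTiter-Glo luminescence after 30 min RT.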

[8] = biological target: 5-hydroxytryptamine receptor 2A (Homo sapiens) (UniProt P28223); experiment: 5-hydroxytryptamine receptor 2A (HTR2A) small molecule agonists, cell-based qHTS assay (AID 1963587); further: nearly all actives have a fitted effect of over 30% in size; further: potency means the concentration at half of the fitted maximal effect
Sequence of 5-hydroxytryptamine receptor 2A (Homo sapiens) (P28223 whole entry, looked up): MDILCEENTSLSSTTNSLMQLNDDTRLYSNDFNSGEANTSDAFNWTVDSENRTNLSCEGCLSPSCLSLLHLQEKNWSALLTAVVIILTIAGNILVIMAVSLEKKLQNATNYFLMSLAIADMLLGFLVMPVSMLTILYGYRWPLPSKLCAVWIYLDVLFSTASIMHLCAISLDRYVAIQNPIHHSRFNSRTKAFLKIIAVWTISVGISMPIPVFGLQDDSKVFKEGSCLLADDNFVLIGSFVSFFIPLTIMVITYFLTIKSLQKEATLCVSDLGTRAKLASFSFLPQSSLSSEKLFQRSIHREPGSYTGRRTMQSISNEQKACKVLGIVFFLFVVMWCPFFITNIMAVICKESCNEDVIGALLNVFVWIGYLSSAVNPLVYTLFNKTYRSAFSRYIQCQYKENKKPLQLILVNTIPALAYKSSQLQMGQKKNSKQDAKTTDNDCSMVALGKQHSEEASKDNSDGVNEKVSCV
Procedure, shortened: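 HTR2A-CHO cells, plated 18 h at 37 C/5% CO2, dye-loaded 1 h at 37 C; compounds in DMSO added by pin tool (agonist mode). Intracellular calcium flux read as kinetic fluorescence on FDSS over 2 min at 1 s intervals.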

[9] = biological target: Muscarinic acetylcholine receptor M1 (Homo sapiens) (UniProt P11229); experiment: Cholinergic receptor muscarinic 1 (CHRM1) small molecule antagonists, cell-based qHTS assay (AID 1963588); further: nearly all actives have a fitted effect of over 40% in size; further: potency means the concentration at half of the fitted maximal effect
Sequence of Muscarinic acetylcholine receptor M1 (Homo sapiens) (P11229 whole entry, looked up): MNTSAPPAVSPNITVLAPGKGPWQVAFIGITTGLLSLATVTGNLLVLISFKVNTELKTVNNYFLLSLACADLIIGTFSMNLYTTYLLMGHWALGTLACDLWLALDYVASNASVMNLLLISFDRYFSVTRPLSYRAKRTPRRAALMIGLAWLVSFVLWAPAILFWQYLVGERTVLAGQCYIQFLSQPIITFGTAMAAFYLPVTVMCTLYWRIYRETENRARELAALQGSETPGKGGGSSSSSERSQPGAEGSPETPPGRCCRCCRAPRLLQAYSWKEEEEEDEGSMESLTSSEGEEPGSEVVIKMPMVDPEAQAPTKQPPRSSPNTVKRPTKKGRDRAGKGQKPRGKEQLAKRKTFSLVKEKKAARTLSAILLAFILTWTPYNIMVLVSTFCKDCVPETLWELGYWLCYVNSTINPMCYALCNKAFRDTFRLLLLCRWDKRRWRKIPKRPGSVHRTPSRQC
Procedure, shortened: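 CHRM1-CHO calcium-flux assay, antagonist mode. Cells were seeded 18 h, dye-loaded 1 h at 37 C and given compound for 5 min at RT, then acetylcholine was added at 50nM. FDSS fluorescence was read 3 min; 15 concentrations, three runs.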

[10] = biological target: Muscarinic acetylcholine receptor M1 (Homo sapiens) (UniProt P11229); experiment: Cholinergic receptor muscarinic 1 (CHRM1) small molecule agonists, cell-based qHTS assay (AID 1963589); further: nearly all actives have a fitted effect of over 35% in size
Procedure, shortened: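 Agonist-mode qHTS in CHO cells stably carrying human muscarinic M1. Intracellular calcium is tracked by fluorescence every second after compound transfer; each compound runs at 15 concentrations in three independent runs.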

[11] = cAMP Responsive Elements (CRE) small molecule agonists, cell-based qHTS assay (AID 1963590)
Procedure, shortened: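 Agonist mode qHTS in CRE-bla HEK 293T cells: compounds dosed from DMSO for 3 h at 37 C/5% CO2, followed by LiveBLAzer B/G FRET substrate for 2 h at room temperature.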

[12] = cAMP Responsive Elements (CRE) small molecule antagonists, cell-based qHTS assay (AID 1963591; active means well fitted inhibition curve with a large enough effect in the signal ratio in the repeat runs, not every such curve was filed as active; the % refers to the signal ratio)
Procedure, shortened: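 Antagonist mode: test compounds are co-incubated with the adenylyl cyclase activator NKH477 (0.25 uM final) on CRE-bla HEK293T cells for 3 h at 37 °C, followed by LiveBLAzer substrate loading.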

[13] = biological target: Beta-2 adrenergic receptor (Homo sapiens) (UniProt P07550); experiment: Adrenergic beta2 receptor (ADRB2) small molecule antagonists, cell-based qHTS assay (AID 1963592); further: nearly all actives have a fitted effect of over 50% in size; further: potency means the concentration at half of the fitted maximal effect
Sequence of Beta-2 adrenergic receptor (Homo sapiens) (P07550 whole entry, looked up): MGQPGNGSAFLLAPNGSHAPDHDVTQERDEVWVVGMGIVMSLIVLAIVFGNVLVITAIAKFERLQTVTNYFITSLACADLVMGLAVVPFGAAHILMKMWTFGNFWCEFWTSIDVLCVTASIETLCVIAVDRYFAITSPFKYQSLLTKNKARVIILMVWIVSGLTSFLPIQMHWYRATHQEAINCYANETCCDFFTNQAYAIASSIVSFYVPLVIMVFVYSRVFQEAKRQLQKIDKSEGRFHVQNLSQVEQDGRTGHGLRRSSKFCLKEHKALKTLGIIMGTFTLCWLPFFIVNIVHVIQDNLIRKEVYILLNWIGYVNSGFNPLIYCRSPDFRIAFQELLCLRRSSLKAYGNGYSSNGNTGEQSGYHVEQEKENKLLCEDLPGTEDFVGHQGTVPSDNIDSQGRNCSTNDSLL
Procedure, shortened: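 Cells (CHO, stable ADRB2 overexpression) incubated 18-20hr at 37C; compounds added from DMSO; agonist mix (1nM isoproterenol, 100uM IBMX, 25uM Ro-20-1724) added; 0.5hr RT; d2-cAMP and anti-cAMP-cryptate added; 1hr RT; 665/615 nm read.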

[14] = biological target: Beta-2 adrenergic receptor (Homo sapiens) (UniProt P07550); experiment: Adrenergic beta2 receptor (ADRB2) small molecule agonists, cell-based qHTS assay (AID 1963593);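 further: CHO cells stably overexpressing human ADRB2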
Procedure, shortened: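 CHO cells stably over-expressing ADRB2 were plated overnight at 37C, then dosed with compounds plus a stimulation mix containing 100uM IBMX and 25uM Ro-20-1724 for 0.5hr at room temperature. cAMP was measured by HTRF competition, 1hr.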

[15] = biological target: D(2) dopamine receptor (Homo sapiens) (UniProt P14416); experiment: Dopamine D2 receptor (DRD2) small molecule agonists, cell-based qHTS assay (AID 1963594); further: nearly all actives have a fitted effect of over 35% in size; further: potency means the concentration at half of the fitted maximal effect
Sequence of D(2) dopamine receptor (Homo sapiens) (P14416 whole entry, looked up): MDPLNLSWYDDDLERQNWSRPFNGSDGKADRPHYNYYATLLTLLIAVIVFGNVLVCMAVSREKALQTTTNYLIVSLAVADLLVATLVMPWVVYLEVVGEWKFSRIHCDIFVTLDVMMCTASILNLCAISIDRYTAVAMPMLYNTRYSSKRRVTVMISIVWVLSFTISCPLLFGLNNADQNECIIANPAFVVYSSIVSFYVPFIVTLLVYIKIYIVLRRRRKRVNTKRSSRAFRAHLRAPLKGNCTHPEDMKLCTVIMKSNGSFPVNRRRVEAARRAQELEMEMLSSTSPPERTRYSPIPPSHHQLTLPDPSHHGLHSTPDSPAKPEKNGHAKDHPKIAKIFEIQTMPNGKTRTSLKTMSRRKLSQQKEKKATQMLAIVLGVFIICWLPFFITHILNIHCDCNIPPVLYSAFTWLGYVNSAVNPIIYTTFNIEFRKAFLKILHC
Procedure, shortened: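 HEK293 cells stably expressing DRD2 were cultured 24 h at 37 C, then given Ro20-1724 (0.1 mM final) and compounds for 10 min at room temperature. NKH477 (200nM) was then added for 30 min. cAMP was read by HTRF.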

[16] = biological target: D(2) dopamine receptor (Homo sapiens) (UniProt P14416); experiment: Dopamine D2 receptor (DRD2) small molecule antagonists, cell-based qHTS assay (AID 1963595; active means well fitted inhibition curve with a large enough effect in the signal ratio in the repeat runs, with a control signal flat; the % refers to the signal ratio)
Procedure, shortened: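 HEK293 cells stably expressing DRD2 were preincubated with 0.1 mM Ro20-1724, then with compound for 10 min at room temperature. Cells were stimulated with 200 nM NKH477 plus 12 nM quinpirole for 30 min, and cAMP was read by HTRF.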

[17] = p53 small molecule agonists, cell-based qHTS assay with rat liver microsomes (AID 1963578)
Procedure, shortened: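 Fluorescence from a beta-lactamase reporter under a p53 response element was measured after cells had been incubated 16 h at 37 C with test compound and rat liver microsomes plus NADPH (0.5 mg/mL final each).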

[18] = p53 small molecule agonists, cell-based qHTS assay (AID 1963582; active means well fitted activation curve with a large enough effect in the signal ratio in the repeat runs, not every such curve was filed as active; the % refers to the signal ratio)
Procedure, shortened: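 Quantitative HTS in p53RE-bla cells: after a 5 h settling period, compounds delivered in DMSO were left on cells for 16 h at 37 C, and reporter induction was measured as fluorescence following 2 h substrate loading.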

[19] = biological target: Gonadotropin-releasing hormone receptor (Homo sapiens) (UniProt P30968); experiment: Human gonadotropin-releasing hormone receptor (GnRHR) small molecule agonists, calcium flux assay in GnRHR-HEK293 cells (AID 1920063); further: nearly all actives have a fitted effect of over 35% in size
Sequence of Gonadotropin-releasing hormone receptor (Homo sapiens) (P30968 whole entry, looked up): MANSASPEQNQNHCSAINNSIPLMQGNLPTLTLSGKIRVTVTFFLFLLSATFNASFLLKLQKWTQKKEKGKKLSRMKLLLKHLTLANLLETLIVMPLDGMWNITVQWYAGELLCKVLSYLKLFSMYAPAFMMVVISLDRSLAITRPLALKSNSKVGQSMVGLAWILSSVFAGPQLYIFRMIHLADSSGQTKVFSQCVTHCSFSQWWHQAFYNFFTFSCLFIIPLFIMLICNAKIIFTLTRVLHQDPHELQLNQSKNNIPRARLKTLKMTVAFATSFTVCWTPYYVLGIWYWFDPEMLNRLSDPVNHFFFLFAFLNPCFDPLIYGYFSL
Procedure, shortened: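 Cells: HEK293 stably expressing human GnRHR. Steps: overnight (18 h) culture, 1 h calcium dye loading at 37 C, compound addition, kinetic fluorescence read at 480/540 nm. Each compound tested at 15 concentrations in triplicate.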

[20] = biological target: 5-hydroxytryptamine receptor 2A (Homo sapiens) (UniProt P28223); experiment: 5-hydroxytryptamine receptor 2A (HTR2A) small molecule antagonists, cell-based qHTS assay (AID 1963586); further: nearly all actives have a fitted effect of over 45% in size; further: potency means the concentration at half of the fitted maximal effect
Procedure, shortened: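 Antagonist-mode intracellular calcium assay: DOI (4 nM) added after 5 min compound pre-incubation at room temperature to dye-loaded HTR2A-CHO cells. Fluorescence followed for 3 min, sampled every second.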

| Compound | Potency [1] | Potency [2] | Potency [3] | Potency [4] | Potency [5] | Potency [6] | Potency [7] | Potency [8] | Potency [9] | Potency [10] | Potency [11] | Potency [12] | Potency [13] | Potency [14] | Potency [15] | Potency [16] | Potency [17] | Potency [18] | Potency [19] | Potency [20] |
| --- | --- | --- | --- | --- | --- | --- | --- | --- | --- | --- | --- | --- | --- | --- | --- | --- | --- | --- | --- | --- |
| CCC(C)(C)c1cc(O)c(C(C)(C)CC)cc1O | 4.86 µM (active) | inactive | inactive | inactive | inactive | inactive | inactive | 4.9 µM (active) | inactive | inactive | inactive | inactive | inactive | inactive | inactive | inactive |  |  |  |  |
| CCOC(=O)COc1ccc2c(c1)CC(NCC(O)c1cccc(Cl)c1)CC2 (stereo not given) | inactive | inactive | inactive | inactive |  |  | inactive |  |  | inactive |  |  |  | inactive |  |  | inactive | inactive |  |  |
| CN(C)[C@@H](CCOc1cccc2ccccc12)c1ccccc1 | inactive |  |  | inactive |  | inactive | inactive | 10.7 µM (active) |  | inactive | inactive |  | inactive |  | inactive | inactive | inactive | inactive | inactive | 3.26 µM (active) |
| CCCCCCCCCCCCCOS(=O)(=O)O | inactive | inactive | inactive | inactive |  | inactive | inactive |  | inactive | inactive |  | inactive | inactive |  | inactive | inactive | inactive | inactive |  | 42.1 µM (active) |
| NC(=S)NC(N)=S | 13.7 µM (active) | inactive | inactive | inactive | inactive | inactive | inactive |  | inactive | inactive | inactive | inactive | inactive |  | inactive | inactive | inactive | inactive |  | inactive |
| CCCN(CCc1cccs1)[C@H]1CCc2c(O)cccc2C1 | inactive | inactive | inactive | inactive | inactive | inactive | inactive | 0.12 µM (active) | 10.3 µM (active) | inactive |  |  | inactive | inactive |  | inactive | inactive | inactive |  |  |
| CNCCCCOc1ccccc1Cc1ccccc1 | inactive | inactive | inactive | inactive |  | inactive | inactive |  | inactive | inactive | inactive |  | 8.41 µM (active) |  | inactive | inactive | inactive | inactive |  | 0.115 µM (active) |
| N#C/C(=C1/SC[C@@H](c2ccc(Cl)cc2Cl)S1)n1ccnc1 | inactive | inactive | inactive | inactive | inactive | inactive | inactive | inactive | inactive | inactive |  |  | inactive | inactive | 26.6 µM (active) | inactive | inactive |  |  | inactive |
| CC(C)(C)CC(C)(C)N | inactive |  | inactive |  | inactive | inactive | inactive | inactive | inactive |  | inactive | inactive | inactive |  | inactive | inactive |  |  | inactive | inactive |
| CCCCCCOc1ccc(O)cc1 | 21.7 µM (active) |  |  |  |  |  |  | inactive | inactive | inactive |  |  | inactive |  | inactive |  |  |  | inactive |  |
| CC1(C)O[C@@H]2C[C@H]3[C@@H]4CCC5=CC(=O)C=C[C@]5(C)[C@H]4[C@@H](O)C[C@]3(C)[C@]2(C(=O)CO)O1 | inactive | inactive | inactive | inactive | inactive | inactive |  | inactive | inactive | inactive |  |  | inactive | inactive | inactive |  |  | inactive |  |  |
| Nc1ccn(C2CO[C@H](CO)O2)c(=O)n1 (stereo not given in full) | inactive | 6.74 µM (active) | 16.9 µM (active) | inactive | inactive | inactive | inactive | 7.56 µM (active) | inactive |  | inactive | inactive | inactive | inactive | inactive | inactive |  |  |  |  |
| COC(C)(C)OC | inactive |  | inactive |  | inactive | inactive | inactive | inactive | inactive | inactive | inactive | inactive | inactive |  |  | inactive |  |  | inactive | inactive |
